The source made the active and inactive calls. The calls were made as follows: active = hit-call score of the fitted dose curve at least 0.9, where 1 is the maximum; inactive = score below 0.9. Peptide text beside a SMILES is read from it.
assay: ATG_TA_CIS: Attagene CIS-FACTORIAL HepG2 Assay for human TA Basal Promoter (AID 2282964); details: HepG2 Attagene CIS-factorial TA basal promoter reporter; actives raise or lower the signal
Protocol: ATG_CIS is a cell-based, multiplexed-readout assay that uses HepG2, a human liver cell line, with measurements taken at 24 hours after chemical dosing in a 24-well plate.ATG_TA_CIS is one of 52 assay component(s) measured or calculated from the ATG_CIS assay. It is designed to make measurements of mRNA induction, a form of inducible reporter, as detected with fluorescence intensity signals by Reverse transcription polymerase chain reaction (RT-PCR) and Capillary electrophoresis technology.Data from the assay component ATG_TA_CIS was analyzed into 1 assay endpoint. This assay endpoint, ATG_TA_CIS, was analyzed with bidirectional fitting relative to DMSO as the negative control and baseline of activity. Using a type of inducible reporter, measures of mRNA for gain or loss-of-signal activity can be used to understand the background control at the transcription factor-level as they relate to the gene . Furthermore, this assay endpoint can be referred to as a secondary readout, because this assay has produced multiple assay endpoints where this one serves a background control function. To generalize the intended target to other relatable targets, this assay endpoint is annotated to the background measurement intended target family, where the subfamily is internal marker.
Human liver HepG2 cells are transiently transfected with multiple reporter transcription units (MRTUs) in 6-well plates using FuGene 6 reagent (Roche; 3 ml FuGene/1 mg DNA). The MRTU constructs are regulated by a cis-regulating element (promoter). […] A major difference between the CIS and TRANS system is that in CIS activities of endogenous TFs are measured, whereas the TRANS assay evaluates changes in activities of exogenous, chimeric NR-Gal4 proteins. […] At the end of 24 hour incubation, total RNA was isolated using TriZol reagent (Invitrogen). The isolated RNA is then reverse-transcribed using oligo(dT) primer and Mo-MLV reverse transcriptase (Invitrogen) with DNAse I (Ambion) treatment for 30 min. The one-tenth of the produced cDNA was amplified by PCR using Taq DNA polymerase (Invitrogen) and two reporter sequence-specific primers. The PCR products were fluorescently labeled by primer extension with 6-arboxyfluorescein (6-FAM) 5'-labeled reporter sequence-specific primer (2 min at 95 C, 20 s at 68 C and 10 min at 72 C) and these products were digested with 5U of HpaI (New England Biolabs) for 2h at 37 C. The fragments were purified using Qiaquick PCR columns (Qiagen), analyzed on an ABI 3130xL genetic analyzer (Applied Biosystems) with peak positions identified by using a set of X-rhodamine (ROX)-labeled MapMarker1000 molecular weight standards (BioVentures). The raw capillary electrophoresis data was processed using Attagraph software (Attagene).

| SMILES | outcome |
| --- | --- |
| Oc1ccccc1Cc1ccccc1O | inactive |
| CN(C)Cc1cc(CN(C)C)c(O)c(CN(C)C)c1 | inactive |
| CC(C)c1ccc2ncccc2c1 | inactive |
| CCOC(=O)/C=C\C(=O)OCC | inactive |
| C1CCSC1 | inactive |
| CC(C)CCOCc1ccccc1 | inactive |
| CCCCC(CC)COC(=O)/C=C/c1ccc(OC)cc1 (stereo not given) | inactive |
| CC/C=C\C/C=C\C/C=C\CCCCCCCC(=O)OC | inactive |
| CCN(CC)c1cccc(C)c1 | inactive |
| CCCSSCCC | inactive |
| COC(=O)C=Cc1ccccc1 | inactive |
| C=C(C)[C@@H]1CC=C(C)CC1 | inactive |
| N#Cc1ccc(C2CCCc3cncn32)cc1 (stereo not given) | inactive |
| O=C(O)CCCC(=O)O | inactive |
| CC(C)(C)N | inactive |
| O=C1c2ccccc2C(=O)c2cc(S(=O)(=O)O)ccc21 | inactive |
| CC=CC(=O)OCC(C)C | inactive |
| CCCCCCOc1ccc(N)cc1 | inactive |
| CCCCCCCCCCCCCC(=O)OC(C)C | inactive |
| C=CCCCCCCCCC=O | inactive |

| SMILES | outcome |
| --- | --- |
| CC(=O)CCC=C(C)C | inactive |
| C=CCCCCCCCCOC(C)=O | inactive |
| CCC(C)N (stereo not given) | inactive |
| CC(C)c1cccc(C(C)C)c1N | inactive |
| CCOC(=O)c1ccccc1C | inactive |
| CC(C)=CCCC(C)=CC#N | inactive |
| CCCCCCCO | inactive |
| C=C(C)C1CC=C(C)CC1 (stereo not given) | inactive |
| CCC(=O)C1CC(C(C)C)CC=C1C (stereo not given) | inactive |
| CC(=O)C(C)C | inactive |
| CCCC/C=C/C=C\C=O | inactive |
| C=CCNCC=C | inactive |
| C=CC(=O)OCCCCCCOC(=O)C=C | inactive |
| CC(C)C(=O)OCCc1ccccc1 | inactive |
| CC(C)c1cc(C(C)C)cc(C(C)C)c1 | inactive |
| CC(C)(CO)COC(=O)C(C)(C)CO | inactive |
| C=CCCCCCCCCO | inactive |
| CC1CCC(=O)C1=O (stereo not given) | inactive |
| CCCCC(C=O)CC (stereo not given) | inactive |
| COC(=O)[C@H](Cc1ccccc1)NC(=O)[C@@H](N)CC(=O)O (H-Asp-Phe-OMe) | inactive |
